In the supplement of paper PMC11417369:
± gives the standard deviation of the averaged measurements. In all, about 25,000 sequences were measured (“ln(normalized median fluorescence intensity)”: median about 7.9, highest 2% from about 11 on). This excerpt belongs to a sample that is enriched for the highest values.

Test system: PfAP2-I AP2 domain 3 (GST-tagged)
Experiment: gcPBM binding intensity (ln(normalized median fluorescence intensity)); higher = stronger DNA binding
Procedure, shortened: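 The binding buffer was 1× PBS containing 1% milk, 0.2 mg/ml BSA, 0.5% salmon testes DNA and 0.03% Triton X-100. In it, GST-tagged P. falciparum DNA-binding domains expressed in E. coli were applied for 1 h to an Agilent 4 × 180k array of primer-extended double-stranded 36-bp intergenic genomic probes plus negative controls. Binding intensity, read with Alexa488 anti-GST antibody and a 488 nm scan, is the highest Masliner-normalised natural-log median intensity across replicate spots of either probe orientation.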

Row | Sequence | gcPBM binding intensity (ln)
1 | TTCTATTTTTTAAAAGTGCATATTATAAATATATAT | 9.63 ± 0.11
2 | AAAAAAAAAATTTAGGTGCATACAAATAAATTATAT [GTGCAC_site9521] | 10.2 ± 0.48
3 | ATATCGGGTGCATTAACACACATTTATTTGAATAAA [CACACA_site2350] | 11.7 ± 0.79
4 | TATTGACATATATTAGTGCAATAATGAAATCAAGTA | 10.9 ± 0.43
5 | TAATTATTTTAAAAAGTGCATTAAAAGATATTAAAT [GTGCAC_site9694] | 11.4 ± 0.56
6 | GATAAAATCACTGGTGCATGTAGATATATAATATTA [TGCATGCA_site589] | 9.12 ± 0.085
7 | TATATGAACTTATATACACACCATTTTTGTAAATCT [CACACA_site4547] | 7.62 ± 0.54
8 | TTTTTTATTCATGTAACACACATTTAATTATGAATT [CACACA_site2706] | 7.98 ± 0.58
9 | TTCTTTATATACAAACCAAAATATTATGTATAATAA [CACACA_negctrl_site15] | 7.62 ± 0.33
10 | AAAAATAAAAGGTGTGCACACAAAAATATATATATA [CACACA_site8507] | 9.74 ± 0.26
11 | AAATATTATAGCACCACACACTTATTTTATATATAT [CACACA_site5281] | 10.8 ± 0.86
12 | TATAAAATAAATTGTGCACACATATTTATAAATATG [CACACA_site2330] | 10.71 ± 0.078
13 | TTTTGTTTCTATATAAGATGGAAATATAAACTTGTA [CACACA_negctrl_site82] | 7.64 ± 0.47
14 | AAATATAATTAATGATGTACACTTATAGATATTGAT [XGTACX_site8435] | 8.09 ± 0.24
15 | ATATATATATATAGTGCACACATATAAAATATATAT [CACACA_site8884] | 11.5 ± 0.15
16 | CATTATCATGTTTTTTGTACTCATAATAAAAAGCAG [XGTACX_site2056] | 8.03 ± 0.21
17 | TATATCATATAAAACCGTACATACATACTTAATTGT [XGTACX_site6822] | 7.8 ± 0.29
18 | ATATAATATTAGTGCACACACAAAAATGTACTAAAC [CACACA_site632] | 11.3 ± 0.54
19 | ACAAAAAAATAAGGTGCACACAAAAAAAAAAAAAAA [CACACA_site8171] | 10.7 ± 0.76
20 | AAATCACATAAAACATAATCAAATGAAATATAATCA [CACACA_negctrl_site123] | 7.38 ± 0.6
21 | TATTATAATATTTATACACACATAATTTTGATAAAT [CACACA_site583] | 7.68 ± 0.4
22 | GTAATTTTTTTCTATACACACATATCTATAATATAT [CACACA_site7284] | 8.09 ± 0.6
23 | AACAACAACTAATATGCACACATTTAAAAACAAAAT [CACACA_site2440] | 9.42 ± 0.26
24 | TTTTCTTTTTCCAAAAGTACGTAATTTAAACATTTT [XGTACX_site2066] | 7.83 ± 0.43

Row | Sequence | gcPBM binding intensity (ln)
25 | TTTTATAAATACACACGTACGTGTGCATAACGTTTT [XGTACX_site3199] | 9.465 ± 0.092
26 | CATATTATATTCTGCTTACACACATATATATATATA [CACACA_site3059] | 9.36 ± 0.29
27 | TTCATTAAAGTTATTACACACAGTTCTTCAACCAAA [CACACA_site7613] | 7.88 ± 0.46
28 | ATATTTATTTGTTAGTGTACATACATATATATATAT [XGTACX_site1347] | 9.47 ± 0.4
29 | TGGGCACCCATATACACACACAAATACAATGATAAA [CACACA_site4762] | 7.78 ± 0.28
30 | GTATATATTAAAAAAAAAAAAAAAAAATTAAAATTA [CACACA_negctrl_site572] | 7.14 ± 0.33
31 | TTTCTTTTTTTTTGAAGTACATAAAAATATAAAAAA [XGTACX_site311] | 8.03 ± 0.085
32 | ATTATTTGTTTAATGAGTACGAAGACAAATTTTACC [XGTACX_site5223] | 8.12 ± 0.49
33 | ACATATACAAGACACACACACAACGTTTTAATAAAT [CACACA_site7017] | 8.12 ± 0.46
34 | CTATAATATTAGTGCACACACAAAAATGTACTAAAC [CACACA_site6442] | 11.6 ± 0.62
35 | TATTAATTATATTTATGTACATAATCATATTATTAT [XGTACX_site7938] | 7.66 ± 0.39
36 | ATATTGTTATATGTTTGTACATATTTTTTATATTTT [XGTACX_site6834] | 7.7 ± 0.64
37 | ATAAATAATTATATATGTACACATTATGAATGGATA [XGTACX_site8336] | 7.78 ± 0.4
38 | TAAATGAGAAGGACTGCACACTAAAATGGAAGGAGA [CACACA_site8449] | 8.23 ± 0.71
39 | CATATTCCCCCCCACACACACACACCCATACATACC [CACACA_site2303] | 11.2 ± 0.44
40 | AATAGCTAGCTGTGCACACAAACATATTTTCCAAAT [CACACA_site880] | 9.55 ± 0.16
41 | TATTAATTTCTTTTTTCTCATCACTTTCAAAATGAA [CACACA_negctrl_site1055] | 7.9 ± 0.47
42 | AAGCATATTATAAACACACACTGTATAAAGATATAT [CACACA_site6277] | 7.66 ± 0.67
43 | TATATATATATATATTGTACACATTGTGTTTAAATA [XGTACX_site5104] | 9.43 ± 0.44
44 | TCTTATTTAAAAATAGCACACATTATATATATATAT [CACACA_site8916] | 9.44 ± 0.26
45 | TTCATTTTTTGCTTTCAACACACATACAATATATAT [CACACA_site9369] | 8.01 ± 0.49
46 | GAACATTTGAAATATGCACACATGTATAAACCTACA [CACACA_site2654] | 8.7 ± 0.4
47 | ATATATATAATATGATGTACTATTTTGATAAAAAAT [XGTACX_site3975] | 8.23 ± 0.54
48 | AACAATATGGATGTATGTACACATATAGAACGTTAT [XGTACX_site7142] | 7.91 ± 0.72

Row | Sequence | gcPBM binding intensity (ln)
49 | AAGAGAGAGAAATATGCACACATAAGGGAAATAAAT [CACACA_site8300] | 8.895 ± 0.049
50 | TTTTTTTTTTTTTTGGTGCACATAGAAATTCTAAAA [GTGCAC_site9809] | 10.9 ± 0.6
51 | TTTAAAATAAATTAATAGAACAAAAATAAAATGATT [GTGCAC_negctrl_site375] | 7.78 ± 0.67
52 | TTTTTTATTTTGTGCACACACATAAAAATATATATA [CACACA_site761] | 11.2 ± 0.31
53 | TTAAAGCACCCATGCACACACACAAGGGAAAAGAAA [CACACA_site4289] | 10.9 ± 0.92
54 | AGGAGGATGCATATGGCACACATTATGAAACTGTCG [CACACA_site299] | 9.11 ± 1
55 | AAAAATAAATATATATGTACACATATGTATACAATA [XGTACX_site4692] | 7.65 ± 0.38
56 | ATAATAAATACACTAGTGCAAAATAATATATGTACT [GTGCAC_site9707] | 10.4 ± 0.22
57 | GATATATAATATAATACACACATTTTATGAATGTAA [CACACA_site24] | 7.66 ± 0.32
58 | ACACGTTTATATAAAAAATTAAAATTTTTCTTATTT [CACACA_negctrl_site1523] | 7.95 ± 0.32
59 | GCACAAATATATATATATATATATATATATATATAT [GTGCAC_negctrl_site661] | 9.07 ± 0.54
60 | GGTCTTCTTAATATACTGCACTGTATACGTATATAA | 11 ± 0.61
61 | GTCAATATTTAGATATGTACTAAGGAGTGCTATATA [XGTACX_site222] | 10.2 ± 0.55
62 | GTATTATTTTATGATGCATGTGTATTTCATATATGC [TGCATGCA_site660] | 7.74 ± 0.49
63 | GCATGCACGGAAAAAAGTACATATATAAATTTGGTT [XGTACX_site3393] | 8.2 ± 0.52
64 | TATGTTTACATATACGTGCACATGAATGTATACATT [GTGCAC_site9894] | 10.7 ± 0.29
65 | AATGAGAAGGACTGCACACTAAAATGGAAGGAGAAA [CACACA_site1575] | 8.28 ± 0.79
66 | TATAATATATGTATATGTACTTATGTTGAGAAACAT [XGTACX_site2117] | 7.72 ± 0.59
67 | TTTGTGGTTACATGTGCACACACTTATTTCGTTCTT [CACACA_site1435] | 9.38 ± 0.4
68 | TATGCAATAAAATATACACACAATATACTTATATAT [CACACA_site7691] | 7.87 ± 0.4
69 | CCCATGCATTTTTGCACACACATATATTTATAAATA [CACACA_site6785] | 9.75 ± 0.17
70 | CAAGCACAGAAACACACACACACACCGACACAGACA [CACACA_site4359] | 8.11 ± 0.24
71 | TTTTTCTTTTTTTGTTGTACATTTTGTAATATTTAC [XGTACX_site4102] | 7.9 ± 0.59
72 | CTTTATAAAATAAGAGTGCGTTATATTGAATTGTAT [GTGCAC_site9390] | 10.9 ± 0.6

Row | Sequence | gcPBM binding intensity (ln)
73 | TTATAATTTTTGAGCACACACAAGCATATATATATA [CACACA_site1798] | 9.475 ± 0.049
74 | ATATACATTCTATATACATGCATACTTCATTTTGTG [TGCATGCA_site966] | 8.03 ± 0.85
75 | TAATGGAAACCATTTATTTTCTGCAATATATTTTTT [CACACA_negctrl_site1653] | 7.67 ± 0.35
76 | GTGCAAAATATTTTTACACACAAATTTTTACAACAG [CACACA_site3357] | 9.99 ± 0.63
77 | TGTATAATATTTGGTGCACACAAATTAACAACTGTT [CACACA_site9245] | 11.1 ± 0.54
78 | ATAACAAAAATCCTTGTGCACTATTTTAATAGAGTC | 11.4 ± 0.12
79 | ATATATCATAATAAAAGTACTTATATATTTTATATA [XGTACX_site560] | 7.59 ± 0.33
80 | ACAATAAATATGTGGTTGCACTTATAATATATTTAT | 8.66 ± 0.4
81 | TATTTCTTATTACATACACACATATACATAGATGAC [CACACA_site5729] | 8 ± 0.55
82 | TTATGAAAAAAATACTGTACACAATATGACGAAAGT [XGTACX_site2283] | 8.46 ± 0.42
83 | TTCATAATAAAAAGGTGTACATATATATATATATAT [XGTACX_site2829] | 9.71 ± 0.2
84 | TTTTTTGCTAAGTGTACACAAATGTTTATTAATTTA [CACACA_site5859] | 8.42 ± 0.27
85 | TTTTTGTTATTTTTAGTGCACATTTAAGGGTGTATT | 11.4 ± 0.53
86 | TTTCAAAAAAATAGCTATATTTATATTAATGCACGA [TGCATGCA_negctrl_site63] | 11.9 ± 0.45
87 | TAGATTATTATACTAGTGCAAATTATTTAAGAAAAA | 10 ± 0.34
88 | ACTTAATTTTTTTATTGTACATGTAAATGAGGGAAA [XGTACX_site6305] | 8.25 ± 0.26
89 | CATTTGCACCCGCACACACACATAAAAAGAAAAATA [CACACA_site4350] | 10.7 ± 0.8
90 | TACTATTTTTATAATACACACATATATTTGTGATAT [CACACA_site1775] | 7.84 ± 0.44
91 | TTTGAAATAAATAATGCACACTCTACATATATACGT [CACACA_site2244] | 11.1 ± 0.61
92 | TATGTCCATATTTCCACACACATATTATTTTTATAT [CACACA_site3798] | 8.18 ± 0.53
93 | TAAATATATATCATCACACACACATACATAAATATA [CACACA_site183] | 7.72 ± 0.47
94 | TTTATCAAAATAAATGCACACAAATTGCACATATCT [CACACA_site8281] | 10.31 ± 0.035
95 | TATGTGAATAAATAAGCACACATAAACACATATATA [CACACA_site9359] | 8.06 ± 0.42
96 | AGTACATTTTTGTGTGTGCACTAATATTATATACTT [GTGCAC_site9568] | 11.3 ± 0.62
